From PubChem BioAssay
Values joined by “and” are separate entries in the source; they are usually repeats but may differ in a detail not shown here. Identical values can stand only once. Active and inactive are the calls of the source. Unless noted, no stated cut-off is given here; in the data, active means nuclear beta-catenin stimulation mostly above about 4.2% (no sharp cut-off); inactive means mostly below about 10%.

Assays:
[1] = stimulators of nuclear beta-catenin in C2C12, primary screen, imaging, WNT3A-conditioned medium, mouse C2C12, NPC library (AID 1117326); conditions: stronger effect = higher value; further: reference of the scale not given here
[2] = stimulators of insulin release from INS-1E, primary screen, cell-based, 5 mM glucose, NPC library (AID 1117329;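 active means compound raises insulin release from rat beta cells at 5 mM glucose, no numeric limit stated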; further: reference of the scale not given here); conditions: rat INS-1E insulin secretion, at 10 µM, stronger effect = higher value
[3] = glucagon-like peptide 1 release enhancers, primary assay, NCI-H716 cell line, NPC library (AID 1117341;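 active means compound raises GLP1 secretion from the human gut endocrine cells, with no numeric limit stated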; further: reference of the scale not given here); conditions: NCI-H716 cells, at 10 µM, stronger effect = higher value
[4] = growth inhibition of GSK3B-pretreated HCT116 cells – cell-based, CellTiter-Glo, 0.2 to 20 µM (AID 1117336;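 active means compounds lowering colon cancer cell viability after pretreatment blocking the GSK3B kinase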); conditions: HCT116 viability after GSK3B inhibitor, at 20 µM, stronger effect = higher value
[5] = inhibition of endothelial tube formation, primary screen, imaging, VEGF stimulated, CD31 staining, tube area, NPC library (AID 1117340;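 active means compound that reduces growth-factor-driven endothelial tube area in a mixed cell culture, no cutoff stated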); conditions: VEGF-stimulated ADSC/ECFC co-culture, at 10 µM, stronger effect = higher value
[6] = HCT116 colon cancer cell growth inhibition, primary screen, CellTiter-Glo luminescence, NPC library (AID 1117342;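 active means compounds that lower survival of HCT116 colon cancer cells in the luminescence readout, no numeric limit stated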); conditions: at 20 µM (top of the series)
[7] = CellTiter-Glo luminescent readout of SW480 viability loss, NPC library primary (AID 1117343;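 active means compounds that lower viability of the colon cancer cells in the luminescence readout, with no numeric limit stated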); conditions: CellTiter-Glo luminescence; at 20 µM (top of the series)
[8] = decreased DLD-1 cellular survival, CellTiter-Glo luminescent readout, NPC compound collection, primary HTS (AID 1117346;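 active means compounds that lower survival of DLD-1 colon cancer cells in the luminescence readout, no cutoff given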); conditions: DLD-1 viability, CellTiter-Glo luminescence; at 20 µM (top of the series)
[9] = survival rescue of mitochondrial mutant cells in low glucose, primary screen, MELAS cybrids, Rieske KO mouse fibroblasts, CellTiter-Glo (AID 1508586;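 active means mean z-score across replicates of 1.96 or higher in either the MELAS or the Rieske mutant cell line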;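 further: z relative to plate mean and SD of compound and empty wells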)
[10] = molecular target: NAD(+) hydrolase SARM1 (Homo sapiens) (UniProt Q6SZW1); assay: SARM1 TIR NADase inhibitors, cell lysate, NAD-Glo luminescence (AID 1508614;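 active means compound whose remaining NAD level is above about 45 nM, limit read from the data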); conditions: SAM-TIR HEK293T lysate NADase, at 1 µM, stronger effect = higher value
Sequence of NAD(+) hydrolase SARM1 (Homo sapiens) (Q6SZW1 whole entry, looked up): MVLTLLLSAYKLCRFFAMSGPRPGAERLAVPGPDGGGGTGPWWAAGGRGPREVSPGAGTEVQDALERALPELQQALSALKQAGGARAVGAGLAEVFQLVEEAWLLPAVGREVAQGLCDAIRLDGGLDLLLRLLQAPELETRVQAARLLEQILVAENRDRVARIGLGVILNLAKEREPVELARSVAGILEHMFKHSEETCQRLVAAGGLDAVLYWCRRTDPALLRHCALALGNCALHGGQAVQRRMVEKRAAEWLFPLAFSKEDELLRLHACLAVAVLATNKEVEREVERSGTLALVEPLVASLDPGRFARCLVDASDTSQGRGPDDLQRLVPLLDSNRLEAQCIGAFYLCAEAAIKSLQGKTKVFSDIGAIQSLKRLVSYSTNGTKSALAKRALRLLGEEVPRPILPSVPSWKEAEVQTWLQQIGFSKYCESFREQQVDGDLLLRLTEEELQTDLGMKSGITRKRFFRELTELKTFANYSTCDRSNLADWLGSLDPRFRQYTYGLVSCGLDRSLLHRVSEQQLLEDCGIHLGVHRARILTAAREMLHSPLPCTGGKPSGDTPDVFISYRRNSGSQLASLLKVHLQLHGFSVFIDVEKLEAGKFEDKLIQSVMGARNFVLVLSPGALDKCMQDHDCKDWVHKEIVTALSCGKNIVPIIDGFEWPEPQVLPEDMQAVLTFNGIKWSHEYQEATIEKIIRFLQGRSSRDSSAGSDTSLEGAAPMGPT

[11] = sensitizers of A549 cells to miR-34 induction, primary screen, imaging, A549 dox-inducible miR-34, nuclei and caspase counts (AID 1347080;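 active means compounds whose cell count with miR-34 switched on is under 0.7 times the count with it off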); conditions: A549 miR-34 inducible, Hoechst nuclei count, 48 h
[12] = hESC survival regulators, cell-based (AID 493140; call rule not given here;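 further: cells exposed to compounds for four days before counting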); conditions: human embryonic stem cell survival screen; stronger effect = higher value
[13] = liver-stage malaria parasite growth inhibition, primary screen, cell-based, HepG2, luciferase luminescence, HepG2 viability (AID 624349; in the data active means parasite load remaining mostly below about 12%, no sharp cut-off; inactive means mostly above about 10%;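 further: 100% = mean of DMSO negative control wells on the same plate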); conditions: P. berghei liver stage in HepG2, luciferase luminescence, concentration not given here; parasite load remaining: stronger effect = lower value; viability: measured here: HepG2 viability without parasites
[14] = MELAS cybrid survival, CellTiter-Glo 48 h, stronger effect = higher value
[15] = Rieske KO mouse fibroblast survival, CellTiter-Glo 72 h
[16] = stronger effect = lower value, cell number ratio, induced over uninduced
[17] = measured here: relative caspase fold change +Dox/-Dox
[18] = measured here: total cells with miR-34 induction, stronger effect = lower value
[19] = measured here: total cells without miR-34 induction

COC(=O)c1ccccc1C(=O)OC
nuclear beta-catenin stimulation ([1]; at 10 µM): -1.6% (inactive) | nuclear beta-catenin stimulation ([1]; stimulation, at 2 µM): -0.6% | insulin secretion stimulation [2]: 0.5% (inactive) | GLP1 secretion stimulation [3]: -5.4% (inactive)

C[C@]12CC[C@@H]3c4ccc(OC(=O)N(CCCl)CCCl)cc4CC[C@H]3[C@@H]1CC[C@@H]2O
nuclear beta-catenin stimulation ([1]; at 10 µM): -1.2% (inactive) | nuclear beta-catenin stimulation ([1]; stimulation, at 2 µM): 0.4% | insulin secretion stimulation [2]: -0.9% (inactive) | viability decrease [4]: 18.1% (inactive) | tube area decrease [5]: 2.8% (inactive) | GLP1 secretion stimulation [3]: 2.6% (inactive) | inhibition of viability [6]: -23.1% (inactive) | viability decrease (inhibition) [7]: 56.7% (active) | viability decrease (inhibition) [8]: 23.4% (inactive) | z-score [9, 14]: -1.9 (inactive) | z-score [9, 15]: 0.249 | remaining NAD [10]: 10 nM (inactive)

CCOC(=O)C=C(C)C=CC[C@@H](C)CCCC(C)C
nuclear beta-catenin stimulation ([1]; at 10 µM): 0.8% (inactive) | nuclear beta-catenin stimulation ([1]; stimulation, at 2 µM): -0.1% | insulin secretion stimulation [2]: 1.05% (inactive) | GLP1 secretion stimulation [3]: -6.5% (inactive)

Clc1cccc(N2CCNCC2)c1
nuclear beta-catenin stimulation ([1]; at 10 µM): 1% (inactive) | nuclear beta-catenin stimulation ([1]; stimulation, at 2 µM): 0.1% | insulin secretion stimulation [2]: 3.9% (inactive) | viability decrease [4]: 15% (inactive) | tube area decrease [5]: 3.3% (inactive) | GLP1 secretion stimulation [3]: 6.5% (inactive) | inhibition of viability [6]: 10.8% (inactive) | viability decrease (inhibition) [7]: 68.5% (active) | viability decrease (inhibition) [8]: 26.4% (inactive)

CCCCCCC(=O)CCCCCC/C=C/C[C@@H](O)[C@H](O)[C@@](N)(CO)C(=O)O
nuclear beta-catenin stimulation ([1]; at 10 µM): -0.4% (inactive) | nuclear beta-catenin stimulation ([1]; stimulation, at 2 µM): 1.7% | insulin secretion stimulation [2]: 1.7% (inactive) | viability decrease [4]: -39.7% (inactive) | tube area decrease [5]: -16.8% (inactive) | GLP1 secretion stimulation [3]: -2.8% (inactive) | inhibition of viability [6]: -29.4% (inactive) | viability decrease (inhibition) [7]: 31.4% (inactive) | viability decrease (inhibition) [8]: 9.9% (inactive) | fold change [11, 16]: 0.991 (inactive) | fold change [11, 17]: 0.843 | cell count [11, 18]: 5220 | cell count [11, 19]: 5270

COc1ccc2c(c1OC)CN1CCc3cc4c(cc3C1C2)OCO4 (configuration not stated)
survival [12]: 0.583 (inactive) | parasite load remaining [13]: 82.7% (inactive) | viability [13]: 89.1% | nuclear beta-catenin stimulation ([1]; at 10 µM): 2.2% (inactive) | nuclear beta-catenin stimulation ([1]; stimulation, at 2 µM): 2.8% | insulin secretion stimulation [2]: 1.5% (inactive) | viability decrease [4]: 34.2% (inactive) | tube area decrease [5]: 1.4% (inactive) | GLP1 secretion stimulation [3]: -1% (inactive) | inhibition of viability [6]: 49.3% (inactive) | viability decrease (inhibition) [7]: -5.2% (inactive) | viability decrease (inhibition) [8]: 21.3% (inactive) | fold change ([11]; stronger effect = lower value): 0.795 (inactive) | fold change [11, 17]: 1.12 | cell count [11, 18]: 8510 | cell count [11, 19]: 10700

CC[N+]1(CCOC(=O)C(O)(c2ccccc2)c2ccccc2)CCCCC1
nuclear beta-catenin stimulation ([1]; at 10 µM): -0.3% (inactive) | nuclear beta-catenin stimulation ([1]; stimulation, at 2 µM): 0.7% | insulin secretion stimulation [2]: -0.8% (inactive) | tube area decrease [5]: 23.5% (inactive) | GLP1 secretion stimulation [3]: 0.5% (inactive)

C[C@]12CCC(=O)C=C1CC[C@@H]1[C@@H]2CC[C@]2(C)C(=O)CC[C@@H]12
nuclear beta-catenin stimulation ([1]; at 10 µM): -0.1% (inactive) | nuclear beta-catenin stimulation ([1]; stimulation, at 2 µM): -1.6% | insulin secretion stimulation [2]: 2.4% (inactive) | viability decrease [4]: 64.9% (active) | tube area decrease [5]: -7% (inactive) | GLP1 secretion stimulation [3]: -2.7% (inactive) | inhibition of viability [6]: 68.5% (active) | viability decrease (inhibition) [7]: 23.5% (inactive) | viability decrease (inhibition) [8]: 45.9% (inactive)

OC(c1ccccc1)(c1ccccc1)C1CCNCC1
survival [12]: 34.8 (inactive) | parasite load remaining [13]: 42.4% (inactive) and 92.2% (inactive) | viability [13]: 47.4% and 92.3% | nuclear beta-catenin stimulation ([1]; at 10 µM): -0.1% (inactive) | nuclear beta-catenin stimulation ([1]; stimulation, at 2 µM): 0.4% | insulin secretion stimulation [2]: 17.4% (inactive) | viability decrease [4]: -5.8% (inactive) | tube area decrease [5]: 27.7% (inactive) | GLP1 secretion stimulation [3]: 0.1% (inactive) | inhibition of viability [6]: -10.1% (inactive) | viability decrease (inhibition) [7]: 117% (active) | viability decrease (inhibition) [8]: 2.9% (inactive) | fold change ([11]; stronger effect = lower value): 0.979 (inactive) and 0.871 (inactive) | fold change [11, 17]: 1.21 and 1 | cell count [11, 18]: 8990 and 7950 | cell count [11, 19]: 9180 and 9130 | z-score [9, 14]: -0.109 (inactive) and -0.124 (inactive) | z-score [9, 15]: -0.152 and 0.513

COP(=S)(OC)Oc1cc(Cl)c(Cl)cc1Cl
parasite load remaining [13]: 48.6% (inactive) | viability [13]: 108% | nuclear beta-catenin stimulation ([1]; at 10 µM): 2.5% (inactive) | nuclear beta-catenin stimulation ([1]; stimulation, at 2 µM): -0.1% | insulin secretion stimulation [2]: 2.1% (inactive) | viability decrease [4]: -23.4% (inactive) | tube area decrease [5]: -3.6% (inactive) | GLP1 secretion stimulation [3]: 3.7% (inactive) | inhibition of viability [6]: 9.4% (inactive) | viability decrease (inhibition) [7]: 32% (inactive) | viability decrease (inhibition) [8]: 15.4% (inactive) | fold change [11, 16]: 0.898 (inactive) | fold change [11, 17]: 3.75 | cell count [11, 18]: 12000 | cell count [11, 19]: 13300

C=C1CC[C@@]2(O)[C@H]3Cc4ccc(O)c5c4[C@@]2(CCN3CC2CC2)[C@H]1O5
nuclear beta-catenin stimulation ([1]; at 10 µM): 0.5% (inactive) | nuclear beta-catenin stimulation ([1]; stimulation, at 2 µM): 2.1% | insulin secretion stimulation [2]: 1.2% (inactive) | viability decrease [4]: -11.9% (inactive) | tube area decrease [5]: 5.1% (inactive) | GLP1 secretion stimulation [3]: 2.6% (inactive) | inhibition of viability [6]: 20.1% (inactive) | viability decrease (inhibition) [7]: 7.8% (inactive) | viability decrease (inhibition) [8]: 6.2% (inactive) | z-score [9, 14]: 0.147 (inactive) | z-score [9, 15]: -0.2

CCC1(c2cccc(O)c2)CCCCN(C)C1 (configuration not stated)
survival [12]: 2.75 (inactive) | parasite load remaining [13]: 114% (inactive) | viability [13]: 77.7% | nuclear beta-catenin stimulation ([1]; at 10 µM): -0.6% (inactive) | nuclear beta-catenin stimulation ([1]; stimulation, at 2 µM): -0.3% | insulin secretion stimulation [2]: 19.8% (inactive) | viability decrease [4]: 10.8% (inactive) | tube area decrease [5]: -4.7% (inactive) | GLP1 secretion stimulation [3]: 1.4% (inactive) | inhibition of viability [6]: -13.6% (inactive) | viability decrease (inhibition) [7]: 57% (active) | viability decrease (inhibition) [8]: 13.3% (inactive) | fold change ([11]; stronger effect = lower value): 0.914 (inactive) and 0.925 (inactive) | fold change [11, 17]: 0.54 and 0.493 | cell count [11, 18]: 8800 and 7600 | cell count [11, 19]: 9630 and 8210 | z-score [9, 14]: -0.204 (inactive) and -0.911 (inactive) | z-score [9, 15]: -0.179 and 0.197

C[C@@H]1CN(C2CCC(C#N)(c3ccc(F)cc3)CC2)CC[C@]1(C(=O)O)c1ccccc1 (some centres not stated)
survival [12]: 4.42 (inactive) | parasite load remaining [13]: 126% (inactive) | viability [13]: 76.2% | nuclear beta-catenin stimulation ([1]; at 10 µM): 0% (inactive) | nuclear beta-catenin stimulation ([1]; stimulation, at 2 µM): 0.4% | insulin secretion stimulation [2]: -1.7% (inactive) | viability decrease [4]: 18.6% (inactive) | tube area decrease [5]: 9.6% (inactive) | GLP1 secretion stimulation [3]: 1.1% (inactive) | inhibition of viability [6]: 15.3% (inactive) | viability decrease (inhibition) [7]: 33.5% (inactive) | viability decrease (inhibition) [8]: 30.7% (inactive) | fold change ([11]; stronger effect = lower value): 0.976 (inactive) | fold change [11, 17]: 0.701 | cell count [11, 18]: 9400 | cell count [11, 19]: 9630 | z-score [9, 14]: -1.75 (inactive) | z-score [9, 15]: -1.19
